Results filed as inconclusive are left out. Active and inactive are the calls of the source. Calls follow the shape of the dose curve; as a rule, active = well fitted curve in the direction sought with a large enough effect; inconclusive = small, poorly fitted or top-dose-only effect, or another doubt; inactive = no such curve, though single readings can be large; an effect the other way counts as inactive or inconclusive.
Columns and labels:
[1] = qHTS of pediatric cancer cell lines to identify multiple opportunities for drug repurposing: Primary screen for A673 cells (AID 1347092); conditions: A673 Ewing sarcoma viability, CellTiter-Glo ATP luminescence, 48 h; series mostly up to 92.7 µM; also: nearly all actives have a fitted effect of over 45% in size; also: potency is read from the fitted curve at half-maximal effect
Procedure, shortened: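 A673 cells (500-1,000 cells/well in growth media) were pre-incubated 5 h at 37 degrees C, then exposed to compounds for 48 h. Viability was read as CellTiter-Glo luminescence; concentration-response curves came directly from the primary screen.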

[2] = qHTS of pediatric cancer cell lines to identify multiple opportunities for drug repurposing: Primary screen for SK-N-MC cells (AID 1347093); conditions: SK-N-MC viability, CellTiter-Glo luminescence, 48 h; series mostly up to 92.7 µM; also: potency is read from the fitted curve at half-maximal effect
Procedure, shortened: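 Metabolically active cells were quantified by ATP-dependent luminescence (CellTiter-Glo, 15 min at room temperature) following 48 h treatment. Cells had been plated at 500-1,000 per well and settled for 5 h beforehand.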

[3] = qHTS of pediatric cancer cell lines to identify multiple opportunities for drug repurposing: Primary screen for BT-37 cells (AID 1347094); conditions: BT-37 viability, CellTiter-Glo luminescence, 48 h; series mostly up to 116 µM; also: potency is read from the fitted curve at half-maximal effect
Procedure, shortened: (§1)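 Quantitative HTS format: each compound titrated (MIPE 11 points from 0.78 nM, NPC 8 points from 0.59 nM) onto cells plated 5 hours earlier. After 48 h at 37 degrees C, CellTiter-Glo luminescence was recorded.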

[4] = qHTS of pediatric cancer cell lines to identify multiple opportunities for drug repurposing: Primary screen for NB-EBc1 cells (AID 1347095); conditions: NB-EBc1 neuroblastoma viability, CellTiter-Glo luminescence, 48 h; series mostly up to 92.7 µM
Procedure, shortened: as §1

[5] = qHTS of pediatric cancer cell lines to identify multiple opportunities for drug repurposing: Primary screen for U-2 OS cells (AID 1347096); conditions: U-2 OS viability, CellTiter-Glo luminescence, 48 h; series mostly up to 92.7 µM; also: nearly all actives have a fitted effect of over 50% in size; also: potency is read from the fitted curve at half-maximal effect
Excerpt: Drug repurposing or repositioning has been offered as a strategy for drug development in oncology programs. This approach has special potential for childhood cancers and other rare or orphan diseases, where the expected return on new drug development has been a disincentive to pharmaceuticals.
In this project we exploit the poly-pharmacology of drugs to discover new indications via phenotypic screening of a panel of 19 well-characterized cell lines derived from solid tumors seen in children and adolescents. The goal is to identify approved drugs with previously unrecognized anticancer properties that has the potential to reveal new mechanisms and biological processes involved in carcinogenesis or drug resistance. We employed a titration-based paradigm (quantitative high-throughput screening or qHTS), where all compounds were tested at multiple concentrations for their effect on cell viability. […] We screened the NIH Chemical Genomics Center (NCGC) Pharmaceutical Collection (NPC) and Mechanism Interrogation Plate (MIPE) small molecule collections of approved and investigational compounds against these cell lines; and measured metabolically active cells after 48 hours of compound treatment as a proxy for cell viability. […]
[1] Shen, M et al. Quantitative high-throughput phenotypic screening of pediatric cancer cell lines identifies multiple opportunities for drug repurposing. […]

[6] = qHTS of pediatric cancer cell lines to identify multiple opportunities for drug repurposing: Primary screen for SK-N-SH cells (AID 1347098); conditions: SK-N-SH viability, CellTiter-Glo luminescence, 48 h; series mostly up to 115 µM; also: nearly all actives have a fitted effect of over 65% in size; also: potency is read from the fitted curve at half-maximal effect
Procedure, shortened: (§2)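 Cells (500-1,000/well) rested 5 h, then received compounds for 48 h; metabolically active cells were measured by CellTiter-Glo luminescence. Final concentrations spanned up to 46 µM (MIPE, 11-point) or 0.59 nM-46 µM (NPC, 8-point) in primary screens, 11-point in follow-ups.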

[7] = qHTS of pediatric cancer cell lines to identify multiple opportunities for drug repurposing: Primary screen for NB1643 cells (AID 1347099); conditions: NB1643 neuroblastoma viability, CellTiter-Glo luminescence, 48 h; series mostly up to 92.7 µM; also: nearly all actives have a fitted effect of over 50% in size; also: potency is read from the fitted curve at half-maximal effect
Procedure, shortened: as §1

[8] = qHTS of pediatric cancer cell lines to identify multiple opportunities for drug repurposing: Primary screen for LAN-5 cells (AID 1347100); conditions: LAN-5 neuroblastoma viability, CellTiter-Glo luminescence, 48 h; series mostly up to 92.7 µM
Procedure, shortened: as §2

[9] = qHTS of pediatric cancer cell lines to identify multiple opportunities for drug repurposing: Primary screen for BT-12 cells (AID 1347101); conditions: BT-12 viability, CellTiter-Glo luminescence, 48 h; series mostly up to 116 µM; also: nearly all actives have a fitted effect of over 25% in size; also: potency is read from the fitted curve at half-maximal effect
Procedure, shortened: as §2

[10] = qHTS of pediatric cancer cell lines to identify multiple opportunities for drug repurposing: Primary screen for Saos-2 cells (AID 1347097); conditions: Saos-2 viability, CellTiter-Glo ATP luminescence, 48 h; also: potency is read from the fitted curve at half-maximal effect; nearly all actives have a fitted effect of over 40% in size
Procedure, shortened: as §1

Measured: Potency

CCCSP(=O)(OCC)SCCC
not listed: [10]
inactive: all other assays above

C[CH2][Hg][S]c1ccccc1C(=O)O
active: [1] 841 nM | [2] 668 nM | [3] 12300 nM | [5] 6680 nM | [10] 841 nM | [6] 3070 nM | [7] 2370 nM | [9] 3470 nM

From PubChem BioAssay (NCATS)
